IL1B secr inh: blocks inflammasome-driven IL-1 beta release; 4.7% of 360,000 active; THP-1 LPS/ATP IL-1B secretion, AlphaLISA, 16 h; hits give low values; activity change, % at 57.5 µM; AID 743279; in the data active means activity change below about -50%; inconclusive means mostly about -30% to -49%; further: on the % scale 0 is the no-effect control and ±100 the full control effect
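THP-1 cells pretreated 1 hr with compounds (up to 57.5 uM final), then stimulated with LPS (250 ng/mL final) plus ATP (1.25 mM final); secreted IL-1B measured by AlphaLISA after 16 hr, decreased signal indicating inhibition.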
DT40 TDP1 CPT: DT40-hTDP1 cell growth loss with CPT | chicken DT40 Tdp1-/-;hTDP1 cells + 20 nM CPT, ATP luminescence, 48 h | Potency, µM (top dose mostly 46.2 µM), without a hit: at the highest dose activity change, negative = growth inhibition, hits mostly inhibitors | 12% of 420,000 active | AID 686979; further: potency means the concentration at half of the fitted maximal effect; on the % scale 0 is the no-effect control and ±100 the full control effect; nearly all actives have a fitted effect of over 55% in size
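Cell growth measured by CellTiter-Glo luminescence after a minimum 48 h, 37 C compound exposure with 20 nM CPT in Tdp1-knockout DT40 cells stably expressing hTDP1, seeded 400/well; qHTS titration format.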
ASM inhibitor: blocks human secretory acid sphingomyelinase; P17405; Potency, µM (top dose mostly 57.5 µM), inactives show top-dose activity change, negative = inhibition, usual class: inhibitors; AID 504937; placental ASM, HMU-PC fluorogenic substrate, 60 min; 0.006% of 340,000 active; further: potency means the concentration at half of the fitted maximal effect
Target sequence (P17405 47-631 limits assumed): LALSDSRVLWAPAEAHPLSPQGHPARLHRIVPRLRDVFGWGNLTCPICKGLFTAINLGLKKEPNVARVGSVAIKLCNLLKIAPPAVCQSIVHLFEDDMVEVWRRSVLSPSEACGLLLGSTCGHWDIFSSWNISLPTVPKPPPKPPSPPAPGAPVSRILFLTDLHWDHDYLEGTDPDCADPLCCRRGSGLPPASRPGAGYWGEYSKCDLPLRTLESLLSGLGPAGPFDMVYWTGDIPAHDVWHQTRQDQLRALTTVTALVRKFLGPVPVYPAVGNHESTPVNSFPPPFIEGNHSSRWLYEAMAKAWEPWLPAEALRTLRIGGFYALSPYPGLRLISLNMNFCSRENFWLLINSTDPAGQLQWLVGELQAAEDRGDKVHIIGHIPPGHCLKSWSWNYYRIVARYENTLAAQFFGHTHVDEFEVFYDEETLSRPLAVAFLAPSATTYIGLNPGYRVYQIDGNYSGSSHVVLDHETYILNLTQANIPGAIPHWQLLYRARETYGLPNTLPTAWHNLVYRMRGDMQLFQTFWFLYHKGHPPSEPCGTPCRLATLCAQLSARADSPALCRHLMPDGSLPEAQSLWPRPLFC
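Fluorescence read-out (Ex 386 nm, Em 447 nm) after stopping the reaction at pH 10. Enzyme: ASM from human placenta; substrate HMU-PC0, 9 uM final; 60 min, 37 °C. Compound preincubation 10 min, ambient temperature.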
TDP1 cell noCPT: qHTS for Inhibitors of human tyrosyl-DNA phosphodiesterase 1 (TDP1): qHTS in cells in absence of CPT. Potency, µM (series often up to 46.2 µM), for the others: top-dose activity change, negative = growth inhibition, hits mostly inhibitors. DT40 Tdp1-/- hTDP1 cells, no CPT, ATP luminescence, 48 h. 15% of 420,000 active; further: potency means the concentration at half of the fitted maximal effect; on the % scale 0 is the no-effect control and ±100 the full control effect; nearly all actives have a fitted effect of over 55% in size
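Readout: luminescence from CellTiter-Glo after 30 min in the dark at RT. Cells: DT40 Tdp1-/- with stable hTDP1, 400/well. Exposure: compounds alone, ≥48 hr, 37 °C.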
TGFb inhibitor: blocks TGF-b signaling; AID 588855; Potency, µM (doses to about 46.1 µM), for inactives: at the top dose activity, negative = inhibition, actives largely listed as inhibitors; HepG2 CAGA-GFP TGF-b/SMAD3 reporter, GFP fluorescence, 18 h; TGF-beta stimulated, 500 pg/mL final; 1.2% of 410,000 active; further: potency means the concentration at half of the fitted maximal effect; on the % scale 0 is the no-effect control and ±100 the full control effect; nearly all actives have a fitted effect of over 65% in size
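GFP signal (ex488/em500-530) from TGF-beta-stimulated HEPG2 CAGA-GFP cells, 500 pg/mL final, 18 h at 37 degrees C in DMEM plus 1% FBS, normalized to unstimulated and DMSO-stimulated controls.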
HepG2 tox: kills HepG2 cells in TGF-b inhibitor counter-screen | Potency, µM (series often up to 46.1 µM), without a hit: at the highest dose activity change, negative = cytotoxicity, actives largely listed as cytotoxic | 0.76% of 410,000 active | HepG2 CAGA-GFP viability, ATP luminescence, 18 h; further: potency means the concentration at half of the fitted maximal effect
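HepG2 CAGA-GFP cells (1000/well, DMEM with 1% FBS) received compound, then TGF-beta at 500 pg/mL final, and were incubated 18 hours at 37 degrees C. Viability was read by CellTiter-Glo luminescence. Media-only wells were set as complete cell-killing and DMSO as no toxicity.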
The depositor's hits bear a star; ! = not confirmed by another sample; [ ] = dose if it differs, or a comment. A selection: hits, their analogues and other compounds. The true share with any hit is near 19%. Unless noted, the call rests on the fitted dose curve; in most records, active means well fitted curve in the direction sought with a large enough effect; inconclusive means small, poorly fitted or top-dose-only effect, or another doubt; inactive means no such curve, though single readings can be large; an effect the other way counts as inactive or inconclusive.

CC(=O)N1CCN(S(=O)(=O)c2cccc(C(=O)OCC(=O)N(Cc3ccccc3)C(C)(C)C)c2)CC1 was read as IL1B secr inh 9, DT40 TDP1 CPT -22%, ASM inhibitor -2%, TDP1 cell noCPT -23%, TGFb inhibitor 1% and HepG2 tox -9%.
Screening O=S(=O)(c1ccc(Cl)cc1Cl)n1ccnc1 returned DT40 TDP1 CPT -5%, TDP1 cell noCPT -14%, TGFb inhibitor -3% and HepG2 tox -4%.
O=C(CS(=O)(=O)c1cccc2nsnc12)NCc1ccccc1 was read as DT40 TDP1 CPT -11%, TDP1 cell noCPT 4%, TGFb inhibitor -4% and HepG2 tox 6%.
Screening Cc1ccc2nc(C3CCCCC3)c(CC(C)(C)C)n2c1 returned IL1B secr inh 33, DT40 TDP1 CPT inconclusive, TDP1 cell noCPT 16µM*, TGFb inhibitor inconclusive and HepG2 tox -25%.
Screening CCN(CC)Cc1nc2c(c(=O)[nH]1)C(CC)(CC)Cc1ccccc1-2 returned IL1B secr inh -7, DT40 TDP1 CPT inconclusive, ASM inhibitor -2%, TDP1 cell noCPT inconclusive, TGFb inhibitor inconclusive and HepG2 tox -25%.
Screening O=C(c1ccco1)N1N=C(c2ccc(Br)cc2)CC1(O)C(F)(F)F (stereo not given) returned IL1B secr inh -63*, DT40 TDP1 CPT -2%, ASM inhibitor -9%, TDP1 cell noCPT inconclusive, TGFb inhibitor 7.9µM* and HepG2 tox -41%.
Fc1ccc2nc3c(nc2c1)CCCC3 was read as IL1B secr inh 0, DT40 TDP1 CPT -3%, ASM inhibitor -1%, TDP1 cell noCPT 8%, TGFb inhibitor -7% and HepG2 tox -20%.
For COCCCNC(=O)CSc1c2c(nc3ccc(Cl)cc13)CCCC2 the results were IL1B secr inh -155*, DT40 TDP1 CPT inconclusive, ASM inhibitor 0%, TDP1 cell noCPT inconclusive, TGFb inhibitor 13µM*! and HepG2 tox -14%.
For COc1cc(OC)cc(N2C(=O)N(CC(=O)c3ccc(F)cc3)c3ccccc3S2(=O)=O)c1 the results were DT40 TDP1 CPT -21%, TDP1 cell noCPT -19%, TGFb inhibitor 4% and HepG2 tox -6%.
For Cc1nc(N2CCN(S(=O)(=O)c3cccc4nonc34)CC2)c2c3c(sc2n1)CCCC3 the results were IL1B secr inh -3, DT40 TDP1 CPT inconclusive, ASM inhibitor 0%, TDP1 cell noCPT 16µM*, TGFb inhibitor 7% and HepG2 tox -2%.
O=S(=O)(c1ccc(F)cc1)N1CCN(S(=O)(=O)c2cccs2)CC1 was read as IL1B secr inh inactive, DT40 TDP1 CPT -4%, ASM inhibitor -2%, TDP1 cell noCPT 11%, TGFb inhibitor -3% and HepG2 tox -11%.
`CC1CC2(CCCC2)N(C(=O)c2ccccc2)Cc2ccccc21` (stereo not given) gave IL1B secr inh -16, DT40 TDP1 CPT 9.2µM*, ASM inhibitor -4%, TDP1 cell noCPT inconclusive, TGFb inhibitor inconclusive and HepG2 tox -28%.
COC(=O)N=Nc1c(O)n(Cc2ccccc2)c2ccccc12 was read as IL1B secr inh -10, DT40 TDP1 CPT -23%, ASM inhibitor -11%, TDP1 cell noCPT inconclusive, TGFb inhibitor -21% and HepG2 tox 2%.
`CCOc1ccc(C(=O)NCc2nc3cccnc3n2Cc2ccc(F)cc2)cc1OCC` gave DT40 TDP1 CPT -16%, TDP1 cell noCPT -22%, TGFb inhibitor inconclusive and HepG2 tox -13%.

From PubChem BioAssay
